Common to all, as to settings: mRNA level, 48 h; actives raise or lower the signal
Read-out in test [1]: matrix metalloproteinase-10 (MMP10), MMP10 (gene 4319)
The experiment in a line: LTEA_HepaRG_MMP10: Life Technologies and Expression Analysis (LTEA) Assay for matrix metalloproteinase-10 (MMP10) using HepaRG (AID 2283517). The procedure, abridged:
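In differentiated HepaRG cultures kept in 0.5% DMSO, test chemicals act for 48 h over an eight-point range with a top dose of 100 uM. Expression is then quantified by TaqMan RT-PCR against ACTB, GAPDH and POLR2A.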

Read-out in test [2]: matrix metalloproteinase-3 (MMP3), MMP3 (gene 4314)
The experiment in a line: LTEA_HepaRG_MMP3: Life Technologies and Expression Analysis (LTEA) Assay for matrix metalloproteinase-3 (MMP3) using HepaRG (AID 2283519). The procedure, abridged:
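Human liver HepaRG cultures received chemicals (top concentration 100 uM, 0.5% DMSO) for 48 h in duplicate. MMP3 mRNA induction or loss was then assessed via TaqMan qRT-PCR with housekeeping-gene normalisation.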

Read-out in test [3]: Paternally Expressed 10 (PEG10), PEG10 (gene 23089)
The experiment in a line: LTEA_HepaRG_PEG10: Life Technologies and Expression Analysis (LTEA) Assay for Paternally Expressed 10 (PEG10) using HepaRG (AID 2283520). The method, boiled down:
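PEG10 transcript measured by Fluidigm qRT-PCR, normalized to three housekeeping genes, in HepaRG cells treated 48 h (highest 100 uM, half-log steps, 0.5% DMSO vehicle). Cells plated 48 h before switching to serum-free induction medium.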

Read-out in test [4]: Nuclear factor NF-kappa-B p105 subunit (Homo sapiens) (UniProt P19838)
The experiment in a line: LTEA_HepaRG_NFKB1: Life Technologies and Expression Analysis (LTEA) Assay for Nuclear Factor Kappa B Subunit 1 (NFKB1) using HepaRG (AID 2283521).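 Further: TaqMan qRT-PCR transcript normalised to ACTB GAPDH and POLR2A housekeeping genes.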 The method, boiled down: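 Differentiated human HepaRG cells in serum-free induction medium with 0.5% DMSO were exposed for 48 h to eight half-log concentrations, top 100 uM, in duplicate. NFKB1 mRNA measured by Fluidigm TaqMan qRT-PCR, normalised to ACTB, GAPDH and POLR2A; bidirectional fit versus DMSO.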

Read-out in test [5]: Protein phosphatase 2A (PPP2R4), PTPA (gene 5524)
The experiment in a line: LTEA_HepaRG_PPP2R4: Life Technologies and Expression Analysis (LTEA) Assay for Protein phosphatase 2A (PPP2R4) using HepaRG (AID 2283522). The procedure, abridged: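 Expression was quantified by Fluidigm qRT-PCR normalised to three housekeeping genes after 48 h treatment. Human HepaRG cells received an 8-point series from 100 µM downward by half-logs, in duplicate with 0.5% DMSO vehicle and 1 mM phenobarbital as induction control.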

Read-out in test [6]: solute carrier (SLC22A1), SLC22A1 (gene 6580)
The experiment in a line: LTEA_HepaRG_SLC22A1: Life Technologies and Expression Analysis (LTEA) Assay for solute carrier (SLC22A1) using HepaRG (AID 2283524). The procedure, abridged: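 Transcript induction or suppression of SLC22A1 in human HepaRG cultures is scored after 48 h chemical treatment, with DMSO (0.5%) as baseline for bidirectional fitting. Concentrations span eight half-log points topping at 100 uM.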

Read-out in test [7]: Pyruvate Dehydrogenase Kinase 4 (PDK4), PDK4 (gene 5166)
The experiment in a line: LTEA_HepaRG_PDK4: Life Technologies and Expression Analysis (LTEA) Assay for Pyruvate Dehydrogenase Kinase 4 (PDK4) using HepaRG (AID 2283525). The method, boiled down: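 Eight-point, half-log concentration series (max 100 uM, 0.5% DMSO) applied to differentiated HepaRG cells for 48 h in duplicate. Endpoint: PDK4 mRNA induction or repression by qRT-PCR against DMSO baseline.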

Read-out in test [8]: NAD(P)H dehydrogenase [quinone] 1 (NQO1), NQO1 (gene 1728)
The experiment in a line: LTEA_HepaRG_NQO1: Life Technologies and Expression Analysis (LTEA) Assay for NAD(P)H dehydrogenase [quinone] 1 (NQO1) using HepaRG (AID 2283526). The procedure, abridged:
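NQO1 transcript induction or loss measured by TaqMan qRT-PCR, referenced to three housekeeping genes and fitted bidirectionally against 0.5% DMSO. HepaRG cultures exposed 48 h, duplicate, eight-point half-log series, top 100 uM.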

Read-out in test [9]: Nuclear factor erythroid 2-related factor 2 (Homo sapiens) (UniProt Q16236)
The experiment in a line: LTEA_HepaRG_NFE2L2: Life Technologies and Expression Analysis (LTEA) Assay for Nuclear factor erythroid 2-related factor 2 (NFE2L2) Transcription Factor using HepaRG (AID 2283527).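 Further: TaqMan qRT-PCR transcript level normalised to ACTB GAPDH and POLR2A housekeeping genes.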 The method, boiled down:
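Human liver HepaRG line treated in duplicate for 48 h with an eight-point series topping at 100 uM. Gene expression of NFE2L2 by qRT-PCR, bidirectionally fitted against the vehicle control.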

Read-out in test [10]: succinate dehydrogenase complex iron sulfur subunit B (SDHB), SDHB (gene 6390)
The experiment in a line: LTEA_HepaRG_SDHB: Life Technologies and Expression Analysis (LTEA) Assay for succinate dehydrogenase complex iron sulfur subunit B (SDHB) using HepaRG (AID 2283528). The method, boiled down: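 HepaRG cells (~100,000/well, plated 48 h) exposed in duplicate for 48 h in serum-free induction medium to 8-point half-log series from 100 uM in 0.5% DMSO; mRNA by qRT-PCR normalised to ACTB, GAPDH, POLR2A; bidirectional fit versus DMSO.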

Read-out in test [11]: Signal transducer and activator of transcription 3 (Homo sapiens) (UniProt P40763)
The experiment in a line: LTEA_HepaRG_STAT3: Life Technologies and Expression Analysis (LTEA) Assay for Signal transducer and activator of transcription (STAT3) using HepaRG (AID 2283529). The procedure, abridged: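 In this transcriptional endpoint, HepaRG cultures receive test chemicals at up to 100 uM for 48 h, tested in duplicate. STAT3 mRNA is normalized to ACTB, GAPDH and POLR2A.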

Read-out in test [12]: solute carrier (SLCO1B1), SLCO1B1 (gene 10599)
The experiment in a line: LTEA_HepaRG_SLCO1B1: Life Technologies and Expression Analysis (LTEA) Assay for solute carrier (SLCO1B1) using HepaRG (AID 2283530). The procedure, abridged:
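SLCO1B1 transcript read by qRT-PCR (Fluidigm arrays), normalized to three housekeeping genes, after 48 h chemical exposure of HepaRG cells; bidirectional concentration-response fitting versus 0.5% DMSO baseline. Eight-point half-log series, maximum 100 uM.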

Read-out in test [13]: sulfotransferase 2A1 (SULT2A1), SULT2A1 (gene 6822)
The experiment in a line: LTEA_HepaRG_SULT2A1: Life Technologies and Expression Analysis (LTEA) Assay for sulfotransferase 2A1 (SULT2A1) using HepaRG (AID 2283531). The method, boiled down:
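HepaRG, 48 h chemical exposure, 8-pt half-log curve from 100 uM in 0.5% DMSO, duplicates. Readout: TaqMan qRT-PCR of SULT2A1 mRNA, housekeeping-normalized. Bidirectional fit vs DMSO baseline.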

Read-out in test [14]: Transforming Growth Factor (TGFA), TGFA (gene 7039)
The experiment in a line: LTEA_HepaRG_TGFA: Life Technologies and Expression Analysis (LTEA) Assay for Transforming Growth Factor (TGFA) using HepaRG (AID 2283532). The method, boiled down: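 Gene expression of TGFA was quantified by qRT-PCR after human HepaRG cells were treated for 48 h with test chemicals (eight concentrations, highest 100 uM, 0.5% DMSO). Activity in either direction was fitted relative to DMSO.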

Read-out in test [15]: Transforming Growth Factor (TGFB1), TGFB1 (gene 7040)
The experiment in a line: LTEA_HepaRG_TGFB1: Life Technologies and Expression Analysis (LTEA) Assay for Transforming Growth Factor (TGFB1) Transporter using HepaRG (AID 2283533). The method, boiled down:
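qRT-PCR readout of TGFB1 transcript in HepaRG lysates, normalized to three housekeeping genes; gain or loss of signal fitted relative to 0.5% DMSO vehicle. Exposure: 48 h, 8-point curve from 100 uM, duplicate wells.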

Read-out in test [16]: TIMP1, TIMP1 (gene 7076)
The experiment in a line: LTEA_HepaRG_TIMP1: Life Technologies and Expression Analysis (LTEA) Assay for TIMP1 using HepaRG (AID 2283534).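 Further: TaqMan qRT-PCR signal normalized to ACTB GAPDH and POLR2A housekeeping genes.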 The procedure, abridged:
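HepaRG, 48 h exposure, 8-pt half-log series from 100 uM in 0.5% DMSO, duplicates; TIMP1 transcript by Fluidigm qRT-PCR, housekeeping-normalized; bidirectional curve fit vs DMSO baseline.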

Read-out in test [17]: Tumor necrosis factor receptor 1 (TNFRSF1A), TNFRSF1A (gene 7132)
The experiment in a line: LTEA_HepaRG_TNFRSF1A: Life Technologies and Expression Analysis (LTEA) Assay for Tumor necrosis factor receptor 1 (TNFRSF1A) using HepaRG (AID 2283535). The method, boiled down: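 HepaRG, 48 h plating then 48 h chemical exposure, serum-free induction media; 8-pt CRC from 100 uM, half-log, 0.5% DMSO vehicle, duplicates. Readout: TaqMan qRT-PCR (Fluidigm), housekeeping-gene normalized; bidirectional fit vs DMSO.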

Read-out in test [18]: MYC, MYC (gene 4609)
The experiment in a line: LTEA_HepaRG_MYC: Life Technologies and Expression Analysis (LTEA) Assay for MYC using HepaRG (AID 2283518). The procedure, abridged:
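qRT-PCR read-out of MYC transcript (Fluidigm TaqMan, housekeeping-normalized) after 48 h chemical exposure of HepaRG cells; eight concentrations, top 100 uM, half-log steps. Bidirectional curve fitting against 0.5% DMSO vehicle baseline.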

Read-out in test [19]: Thyroid Hormone Responsive (THRSP), THRSP (gene 7069)
The experiment in a line: LTEA_HepaRG_THRSP: Life Technologies and Expression Analysis (LTEA) Assay for Thyroid Hormone Responsive (THRSP) using HepaRG (AID 2283536). The procedure, abridged:
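Cell model: human HepaRG, approx. 100,000 cells/well, 0.5% DMSO vehicle. Exposure lasts 48 h; phenobarbital 1 mM serves as induction positive control. Gene expression is measured by qRT-PCR against three endogenous control genes.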

Read-out in test [20]: Phosphatase and tensin (PTEN), PTEN (gene 5728)
The experiment in a line: LTEA_HepaRG_PTEN: Life Technologies and Expression Analysis (LTEA) Assay for Phosphatase and tensin (PTEN) using HepaRG (AID 2283523). The procedure, abridged:
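Expression of PTEN is quantified in the human liver line HepaRG following two days of dosing (top concentration 100 uM, half-log dilutions, 0.5% DMSO). Values derive from bidirectional curve fitting relative to DMSO controls.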

Each structure is given as a SMILES string. Activity calls are given as the source filed them. How the source made its calls: active means hit-call score of the fitted dose curve at least 0.9, where 1 is the maximum; inactive means score below 0.9.

Sequence of Signal transducer and activator of transcription 3 (Homo sapiens) (P40763 whole entry, looked up): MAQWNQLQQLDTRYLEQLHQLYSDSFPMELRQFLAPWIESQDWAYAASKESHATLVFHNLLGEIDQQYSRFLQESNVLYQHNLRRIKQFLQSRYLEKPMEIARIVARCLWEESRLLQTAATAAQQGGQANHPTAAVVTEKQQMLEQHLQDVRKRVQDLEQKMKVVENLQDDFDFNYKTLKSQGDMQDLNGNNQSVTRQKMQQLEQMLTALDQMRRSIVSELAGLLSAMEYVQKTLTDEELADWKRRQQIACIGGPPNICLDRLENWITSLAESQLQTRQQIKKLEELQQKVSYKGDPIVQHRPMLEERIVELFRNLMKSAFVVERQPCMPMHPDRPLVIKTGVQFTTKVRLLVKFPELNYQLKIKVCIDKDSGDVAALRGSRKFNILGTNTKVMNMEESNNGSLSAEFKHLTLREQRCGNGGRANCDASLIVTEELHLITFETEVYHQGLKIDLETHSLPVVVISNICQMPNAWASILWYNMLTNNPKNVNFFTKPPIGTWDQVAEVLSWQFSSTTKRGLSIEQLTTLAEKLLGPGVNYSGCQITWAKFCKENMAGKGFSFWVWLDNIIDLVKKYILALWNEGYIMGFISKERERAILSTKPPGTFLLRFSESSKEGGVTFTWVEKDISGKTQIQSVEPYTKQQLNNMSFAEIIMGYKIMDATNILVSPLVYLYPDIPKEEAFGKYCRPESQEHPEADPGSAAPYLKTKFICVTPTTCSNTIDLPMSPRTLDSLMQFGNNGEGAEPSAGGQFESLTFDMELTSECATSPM
Sequence of Nuclear factor erythroid 2-related factor 2 (Homo sapiens) (Q16236 whole entry, looked up): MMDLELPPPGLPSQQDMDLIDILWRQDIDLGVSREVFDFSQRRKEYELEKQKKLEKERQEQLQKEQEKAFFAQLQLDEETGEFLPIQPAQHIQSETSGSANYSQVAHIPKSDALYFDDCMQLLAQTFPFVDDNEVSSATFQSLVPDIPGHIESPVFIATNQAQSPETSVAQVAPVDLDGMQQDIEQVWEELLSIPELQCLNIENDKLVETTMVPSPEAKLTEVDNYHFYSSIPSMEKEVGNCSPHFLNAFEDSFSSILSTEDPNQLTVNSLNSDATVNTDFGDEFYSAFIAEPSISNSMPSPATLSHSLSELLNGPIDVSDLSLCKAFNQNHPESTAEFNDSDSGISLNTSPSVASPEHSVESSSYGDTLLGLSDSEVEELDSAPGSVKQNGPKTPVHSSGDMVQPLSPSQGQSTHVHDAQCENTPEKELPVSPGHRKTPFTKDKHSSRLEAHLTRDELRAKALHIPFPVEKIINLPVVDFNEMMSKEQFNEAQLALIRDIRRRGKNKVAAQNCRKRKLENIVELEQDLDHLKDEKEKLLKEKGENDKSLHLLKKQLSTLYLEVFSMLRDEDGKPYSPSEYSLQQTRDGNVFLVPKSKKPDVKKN
Sequence of Nuclear factor NF-kappa-B p105 subunit (Homo sapiens) (P19838 whole entry, looked up): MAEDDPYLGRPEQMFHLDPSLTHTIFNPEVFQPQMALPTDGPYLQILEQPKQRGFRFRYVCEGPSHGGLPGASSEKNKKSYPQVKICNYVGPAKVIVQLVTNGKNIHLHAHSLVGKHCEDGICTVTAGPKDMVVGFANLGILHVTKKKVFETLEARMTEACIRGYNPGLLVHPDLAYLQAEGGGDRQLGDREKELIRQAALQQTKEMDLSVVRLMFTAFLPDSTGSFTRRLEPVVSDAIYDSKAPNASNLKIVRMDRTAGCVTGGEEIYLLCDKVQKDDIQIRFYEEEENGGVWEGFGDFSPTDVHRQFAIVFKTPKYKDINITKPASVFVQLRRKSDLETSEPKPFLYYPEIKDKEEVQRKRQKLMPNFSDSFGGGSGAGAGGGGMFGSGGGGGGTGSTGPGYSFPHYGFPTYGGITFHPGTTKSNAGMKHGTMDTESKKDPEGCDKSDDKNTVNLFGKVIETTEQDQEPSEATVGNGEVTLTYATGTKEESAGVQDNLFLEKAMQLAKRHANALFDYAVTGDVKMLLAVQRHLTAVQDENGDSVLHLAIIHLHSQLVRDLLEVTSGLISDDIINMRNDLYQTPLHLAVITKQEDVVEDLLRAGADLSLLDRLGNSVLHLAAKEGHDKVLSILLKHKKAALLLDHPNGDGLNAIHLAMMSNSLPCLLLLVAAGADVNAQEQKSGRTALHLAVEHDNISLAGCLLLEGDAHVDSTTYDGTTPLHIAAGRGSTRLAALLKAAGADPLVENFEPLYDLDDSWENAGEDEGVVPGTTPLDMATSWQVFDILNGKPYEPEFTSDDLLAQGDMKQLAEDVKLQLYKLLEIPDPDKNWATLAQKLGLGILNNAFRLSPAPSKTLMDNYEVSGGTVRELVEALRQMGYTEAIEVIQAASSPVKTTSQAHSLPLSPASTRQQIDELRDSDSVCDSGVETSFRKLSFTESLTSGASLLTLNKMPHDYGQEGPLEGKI

Take `c1cc(-c2ccncc2)ccn1`: the call in [1], in test [3], in test [4], in test [5], in test [6] and in [7] was inactive. For the same molecule, the molecule was called inactive in test [8], in [9], in [10], in test [11], in [12] and in test [13]. Also, the result in [14], in [15], in test [16] and in [17] was inactive. Further, the AC50 in test [2] was 17.6 µM (active).
For the molecule `Cc1c(C(=O)O)c(O)cc2c1C(=O)c1c(O)c([C@@H]3O[C@H](CO)[C@@H](O)[C@H](O)[C@H]3O)c(O)c(O)c1C2=O`, the call in [1], in test [18], in test [2], in test [3], in test [5] and in [6] was inactive. Besides, the outcome in [7], in test [8], in test [9], in test [10], in test [11] and in test [12] was inactive. Also, the molecule was called inactive in test [13], in test [14], in test [15], in test [16], in [17] and in test [19].
For `CN1CCCC1=O`, the result in [1], in test [18], in [2], in [3], in test [5] and in test [6] was inactive. Further, the call in test [7], in test [8], in test [9], in [10], in test [11] and in test [12] was inactive. Moreover, the result in [13], in test [14], in test [15], in [16], in test [17] and in [19] was inactive.
For `O=C(O)Cc1ccccc1Nc1c(Cl)cccc1Cl`, the outcome in [1], in test [18], in test [2], in [3], in test [5] and in test [20] was inactive. The result in [6], in test [7], in [8], in test [9], in [10] and in test [11] was inactive. In addition, the molecule was called inactive in test [12], in test [13], in test [14], in [15], in test [16] and in [17]. In [19], the molecule was classed as inactive.

The term AC50 denotes the concentration at which the activity in the assay is half-maximal.
